Here are results for six molecules from PubChem BioAssay (EPA / NIEHS).

For assay [1], the target named is Bile acid receptor (Homo sapiens) (UniProt Q96RI1). Kind of assay: OT_FXR_FXRSRC1_0480: Odyssey Thera (OT) 8-hour HEK293T Protein-Complementation Assay for Farnesoid X receptor/SRC-1 Co-activator (AID 2283383; active = hit-call score of the fitted dose curve at least 0.9, where 1 is the maximum). The procedure, abridged: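 Co-activator recruitment to FXR was measured in living HEK293T cells, where interaction of the two fused partners restored an active fluorescent reporter. Signal gain after 8 h treatment was referenced to DMSO.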
Sequence of Bile acid receptor (Homo sapiens) (Q96RI1 whole entry, looked up, the tested form may be a part): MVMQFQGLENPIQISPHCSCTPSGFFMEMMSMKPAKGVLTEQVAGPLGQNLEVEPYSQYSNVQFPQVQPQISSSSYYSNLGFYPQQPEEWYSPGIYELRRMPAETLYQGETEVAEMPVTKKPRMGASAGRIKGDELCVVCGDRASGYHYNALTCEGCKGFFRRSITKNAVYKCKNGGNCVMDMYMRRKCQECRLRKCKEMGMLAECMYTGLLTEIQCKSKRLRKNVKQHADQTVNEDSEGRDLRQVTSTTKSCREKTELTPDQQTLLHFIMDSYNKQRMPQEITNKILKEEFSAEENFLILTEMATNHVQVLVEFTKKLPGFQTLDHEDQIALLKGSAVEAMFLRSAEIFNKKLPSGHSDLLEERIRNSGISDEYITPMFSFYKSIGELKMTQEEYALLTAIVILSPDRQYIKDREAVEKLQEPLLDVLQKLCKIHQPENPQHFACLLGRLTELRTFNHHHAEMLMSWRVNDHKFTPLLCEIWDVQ

Assay [2] has the same target. Briefly: OT_FXR_FXRSRC1_1440: Odyssey Thera (OT) 24-hour HEK293T Protein-Complementation Assay for Farnesoid X receptor/SRC-1 Co-activator (AID 2283384; active = hit-call score of the fitted dose curve at least 0.9, where 1 is the maximum). The procedure, abridged:
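Cell-based binding reporter: interaction of FXR with SRC-1 brings reporter fragments together, giving a fluorescence signal read 24 h after dosing of HEK293T cells.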

Assay [3] concerns the target Peroxisome proliferator-activated receptor gamma (Homo sapiens) (UniProt P37231). Kind of assay: OT_PPARg_PPARgSRC1_0480: Odyssey Thera (OT) 8-hour Protein-Complementation Assay for Peroxisome Proliferator-activated Receptor Gamma / SRC-1 Co-activator (AID 2283387; active = hit-call score of the fitted dose curve at least 0.9, where 1 is the maximum;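 note: nuclear to cytoplasmic split Venus YFP fluorescence ratio reporting PPARg SRC-1 interaction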). The procedure, abridged:
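HEK293T transiently transfected with PPARg and SRC-1 fused to Venus YFP fragments, compounds 8 h at 37C. Fixed, Draq5-stained cells imaged; nuclear/cytoplasmic 488 nm fluorescence ratio over at least 350 cells per image; gain fitted versus DMSO.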

Assay [4] shares this target. Kind of assay: OT_PPARg_PPARgSRC1_1440: Odyssey Thera (OT) 24-hour Protein-Complementation Assay for Peroxisome Proliferator-activated Receptor Gamma/ SRC-1 Co-activator (AID 2283388; active = hit-call score of the fitted dose curve at least 0.9, where 1 is the maximum). The procedure, abridged: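 Protein-fragment complementation between PPARg and coactivator SRC-1 was measured by fluorescence imaging in transiently transfected HEK293T cells after 24 h treatment. Signal was quantified as N/C ratio in the 488 nm channel, with DMSO as negative control.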

Assay [5] in a line: CEETOX_H295R_11DCORT: CeeTox H295R High-throughput Steroidogenesis Assay for 11-Deoxycortisol (11DCORT) (AID 2283432).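 Note: 11-deoxycortisol secreted into the medium measured by LC-MS/MS.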 The note with it: actives raise or lower the signal. The procedure, abridged:
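H295R cells prestimulated 48 h with 10 uM forskolin, then exposed 48 h to chemical in 0.1% DMSO. 11-Deoxycortisol in medium quantified by HPLC-MS/MS after MTBE extraction; bidirectional fit versus DMSO. MTT viability read in same wells.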

Assay [6] can be described thus: CEETOX_H295R_OHPREG: CeeTox H295R High-throughput Steroidogenesis Assay for OH-Pregnenolone (OHPREG) (AID 2283434). The note with it: actives raise or lower the signal. The procedure, abridged: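 Human adrenal H295R cells were prestimulated 48 h with 10 uM forskolin, then exposed 48 h to chemical in 0.1% DMSO. Medium 17alpha-hydroxypregnenolone was quantified by HPLC-MS/MS after MTBE extraction; bidirectional fitting versus DMSO baseline.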

Assay [7] is described as follows: CEETOX_H295R_OHPROG: CeeTox H295R High-throughput Steroidogenesis Assay for OH-Progesterone (OHPROG) (AID 2283435).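 For AC50: 17alpha-hydroxyprogesterone secreted into medium measured by HPLC-MS/MS.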 The note with it: actives raise or lower the signal. The procedure, abridged:
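Secreted 17alpha-hydroxyprogesterone is read by tandem MS from media of forskolin-primed H295R cells dosed with chemical for 48 h. Activity is fitted in both directions against DMSO baseline; cytotoxic concentrations are re-tested diluted.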

Assay [8] in a line: CEETOX_H295R_CORTIC: CeeTox H295R High-throughput Steroidogenesis Assay for Corticosterone (CORTIC) (AID 2283437).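 Note: corticosterone secreted into medium quantified by mass spectrometry.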 The note with it: actives raise or lower the signal. The procedure, abridged: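 H295R cells were prestimulated 48 h with 10 uM forskolin, then exposed 48 h to test chemical in 0.1% DMSO. Medium corticosterone was MTBE-extracted and quantified by HPLC-MS/MS; bidirectional fit versus DMSO baseline.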

Assay [9] is described as follows: CEETOX_H295R_CORTISOL: CeeTox H295R High-throughput Steroidogenesis Assay for Cortisol (AID 2283438).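 Note: cortisol secreted into medium quantified by LC-MS/MS.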 The note with it: actives raise or lower the signal. The procedure, abridged: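 Human adrenocortical H295R cells (passage ≤10) received test chemicals for 48 h after forskolin priming. Secreted cortisol was measured by LC-MS/MS.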
Assay [10] in a line: CEETOX_H295R_DOC: CeeTox H295R High-throughput Steroidogenesis Assay for DOC (AID 2283439). The note with it: actives raise or lower the signal. The procedure, abridged:
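Secreted DOC was quantified from H295R media by HPLC-MS/MS after 48 h chemical exposure following 48 h forskolin (10 uM) prestimulation. Values were fitted in both directions relative to DMSO, the negative control and baseline.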

The nature of assay [11]: CEETOX_H295R_PROG: CeeTox H295R High-throughput Steroidogenesis Assay for Progesterone (PROG) (AID 2283442).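 For AC50: human H295R adrenal cells primed with 10 µM forskolin before dosing; progesterone secreted into medium by H295R cells measured by HPLC-MS/MS.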 The conditions noted are these: actives raise or lower the signal. The procedure, abridged: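 Steps: seed H295R cells and let them adhere overnight; prime 48 h with 10 uM forskolin; dose with compound in DMSO at 0.1% final for 48 h; extract medium steroids with MTBE; measure progesterone by LC-MS/MS. MTT viability was run in the same wells.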

Read-out in assay [12]: Tumor necrosis factor receptor superfamily member 6 (Homo sapiens) (UniProt P25445)
Kind of assay: LTEA_HepaRG_FAS: Life Technologies and Expression Analysis (LTEA) Assay for Fas cell surface death receptor (FAS) using HepaRG (AID 2283447). The conditions noted are these: mRNA level, 48 h; actives raise or lower the signal. The procedure, abridged: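 Differentiated human HepaRG cells, pre-cultured 48 h, were exposed in duplicate for 48 h to 8-point half-log concentrations (top 100 uM, 0.5% DMSO) in serum-free induction medium; FAS mRNA measured by qRT-PCR, normalized to ACTB/GAPDH/POLR2A, bidirectional fit versus DMSO.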

Read-out in assay [13]: Fatty acid synthase (Homo sapiens) (UniProt P49327)
Kind of assay: LTEA_HepaRG_FASN: Life Technologies and Expression Analysis (LTEA) Assay for Fatty Acid Synthase (FASN) using HepaRG (AID 2283448). The conditions noted are these: mRNA level, 48 h; actives raise or lower the signal. The procedure, abridged: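 Transcript-level assay: HepaRG liver cells are treated for 48 h across an eight-point range topping at 100 uM, and FASN mRNA, normalized to three housekeeping genes, is compared with DMSO controls in both directions.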

Read-out in assay [14]: Cyclin D2 (CCND2), CCND2 (gene 894)
Briefly: LTEA_HepaRG_CCND2: Life Technologies and Expression Analysis (LTEA) Assay for Cyclin D2 (CCND2) using HepaRG (AID 2283449).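 Note: CCND2 transcript measured by TaqMan qRT-PCR and normalised to three housekeeping genes.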 The conditions noted are these: mRNA level, 48 h; actives raise or lower the signal. The procedure, abridged: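 Differentiated human HepaRG cells were exposed for 48 h in serum-free induction medium to eight half-log concentrations topping at 100 uM (0.5% DMSO vehicle). CCND2 mRNA was quantified by TaqMan qRT-PCR, normalised to ACTB, GAPDH and POLR2A, and fitted bidirectionally against DMSO.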

Read-out in assay [15]: Cyclin Dependent Kinase Inhibitor 1A (CDKN1A), CDKN1A (gene 1026)
Kind of assay: LTEA_HepaRG_CDKN1A: Life Technologies and Expression Analysis (LTEA) Assay for Cyclin Dependent Kinase Inhibitor 1A (CDKN1A) using HepaRG (AID 2283450). The note with it: mRNA level, 48 h; actives raise or lower the signal. The procedure, abridged:
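Read-out is CDKN1A mRNA by TaqMan qRT-PCR, normalized to three housekeeping genes and fitted in both directions against the DMSO baseline. Human HepaRG cells were treated 48 h with test chemicals up to 100 uM in half-log steps, 0.5% DMSO.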

Read-out in assay [16]: Cyclin D1 (CCND1), CCND1 (gene 595)
Kind of assay: LTEA_HepaRG_CCND1: Life Technologies and Expression Analysis (LTEA) Assay for Cyclin D1 (CCND1) using HepaRG (AID 2283451).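 For AC50: TaqMan qRT-PCR transcript level normalised to ACTB GAPDH and POLR2A housekeeping genes.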 The note with it: mRNA level, 48 h; actives raise or lower the signal. The procedure, abridged:
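HepaRG plated 48 h, medium switched to serum-free induction medium, chemicals added in duplicate (top 100 uM, half-log steps, 0.5% DMSO) for 48 h, cells lysed, RNA measured by TaqMan qRT-PCR.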

In assay [17] the target is Estrogen receptor (Homo sapiens) (UniProt P03372). Kind of assay: OT_ERa_GFPERaERE_0120: Odyssey Thera (OT) 2-hour HeLa Transcription Induction Assay for Estrogen Receptor (AID 2283382; active = hit-call score of the fitted dose curve at least 0.9, where 1 is the maximum). The procedure, abridged:
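Measures ESR1 pathway reporter gain-of-signal in HeLa cells after a 2-hour treatment, detected as fluorescent protein induction by microscopy, DMSO as baseline.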

Assay [18] is described as follows: CEETOX_H295R_ESTRADIOL: CeeTox H295R High-throughput Steroidogenesis Assay for Estradiol (AID 2283440).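 Note: estradiol secreted into medium quantified by LC-MS/MS after dansyl derivatisation.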 The note with it: actives raise or lower the signal. The procedure, abridged: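 Estradiol secreted into the medium was measured by tandem mass spectrometry after liquid-liquid extraction and dansylation. Human H295R cells had been forskolin-primed (10 uM, 48 h) before a 48 h chemical exposure with 0.1% DMSO.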

Assay [19] is described as follows: CEETOX_H295R_ESTRONE: CeeTox H295R High-throughput Steroidogenesis Assay for Estrone (AID 2283441).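 Note: estrone secreted into medium measured by LC-MS/MS after dansyl derivatization.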 The conditions noted are these: actives raise or lower the signal. The procedure, abridged:
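H295R cells; 48 h forskolin (10 uM) prestimulation; 48 h compound exposure, 0.1% DMSO final. Medium estrone: MTBE extraction, dansyl derivatization, HPLC-MS/MS. Bidirectional fit vs DMSO.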

Where “and” joins values, the source holds several entries; their conditions need not be identical. Identical values can stand only once. Records with an inconclusive call do not appear. The source holds several records for some structures; these can differ, active in one and inactive in another. Calls of active or inactive are those of the source. Rule for the calls, unless noted: active = hit-call score of the fitted dose curve at least 0.9, where 1 is the maximum; inactive = score below 0.9.

Sequence of Fatty acid synthase (Homo sapiens) (P49327 whole entry, looked up): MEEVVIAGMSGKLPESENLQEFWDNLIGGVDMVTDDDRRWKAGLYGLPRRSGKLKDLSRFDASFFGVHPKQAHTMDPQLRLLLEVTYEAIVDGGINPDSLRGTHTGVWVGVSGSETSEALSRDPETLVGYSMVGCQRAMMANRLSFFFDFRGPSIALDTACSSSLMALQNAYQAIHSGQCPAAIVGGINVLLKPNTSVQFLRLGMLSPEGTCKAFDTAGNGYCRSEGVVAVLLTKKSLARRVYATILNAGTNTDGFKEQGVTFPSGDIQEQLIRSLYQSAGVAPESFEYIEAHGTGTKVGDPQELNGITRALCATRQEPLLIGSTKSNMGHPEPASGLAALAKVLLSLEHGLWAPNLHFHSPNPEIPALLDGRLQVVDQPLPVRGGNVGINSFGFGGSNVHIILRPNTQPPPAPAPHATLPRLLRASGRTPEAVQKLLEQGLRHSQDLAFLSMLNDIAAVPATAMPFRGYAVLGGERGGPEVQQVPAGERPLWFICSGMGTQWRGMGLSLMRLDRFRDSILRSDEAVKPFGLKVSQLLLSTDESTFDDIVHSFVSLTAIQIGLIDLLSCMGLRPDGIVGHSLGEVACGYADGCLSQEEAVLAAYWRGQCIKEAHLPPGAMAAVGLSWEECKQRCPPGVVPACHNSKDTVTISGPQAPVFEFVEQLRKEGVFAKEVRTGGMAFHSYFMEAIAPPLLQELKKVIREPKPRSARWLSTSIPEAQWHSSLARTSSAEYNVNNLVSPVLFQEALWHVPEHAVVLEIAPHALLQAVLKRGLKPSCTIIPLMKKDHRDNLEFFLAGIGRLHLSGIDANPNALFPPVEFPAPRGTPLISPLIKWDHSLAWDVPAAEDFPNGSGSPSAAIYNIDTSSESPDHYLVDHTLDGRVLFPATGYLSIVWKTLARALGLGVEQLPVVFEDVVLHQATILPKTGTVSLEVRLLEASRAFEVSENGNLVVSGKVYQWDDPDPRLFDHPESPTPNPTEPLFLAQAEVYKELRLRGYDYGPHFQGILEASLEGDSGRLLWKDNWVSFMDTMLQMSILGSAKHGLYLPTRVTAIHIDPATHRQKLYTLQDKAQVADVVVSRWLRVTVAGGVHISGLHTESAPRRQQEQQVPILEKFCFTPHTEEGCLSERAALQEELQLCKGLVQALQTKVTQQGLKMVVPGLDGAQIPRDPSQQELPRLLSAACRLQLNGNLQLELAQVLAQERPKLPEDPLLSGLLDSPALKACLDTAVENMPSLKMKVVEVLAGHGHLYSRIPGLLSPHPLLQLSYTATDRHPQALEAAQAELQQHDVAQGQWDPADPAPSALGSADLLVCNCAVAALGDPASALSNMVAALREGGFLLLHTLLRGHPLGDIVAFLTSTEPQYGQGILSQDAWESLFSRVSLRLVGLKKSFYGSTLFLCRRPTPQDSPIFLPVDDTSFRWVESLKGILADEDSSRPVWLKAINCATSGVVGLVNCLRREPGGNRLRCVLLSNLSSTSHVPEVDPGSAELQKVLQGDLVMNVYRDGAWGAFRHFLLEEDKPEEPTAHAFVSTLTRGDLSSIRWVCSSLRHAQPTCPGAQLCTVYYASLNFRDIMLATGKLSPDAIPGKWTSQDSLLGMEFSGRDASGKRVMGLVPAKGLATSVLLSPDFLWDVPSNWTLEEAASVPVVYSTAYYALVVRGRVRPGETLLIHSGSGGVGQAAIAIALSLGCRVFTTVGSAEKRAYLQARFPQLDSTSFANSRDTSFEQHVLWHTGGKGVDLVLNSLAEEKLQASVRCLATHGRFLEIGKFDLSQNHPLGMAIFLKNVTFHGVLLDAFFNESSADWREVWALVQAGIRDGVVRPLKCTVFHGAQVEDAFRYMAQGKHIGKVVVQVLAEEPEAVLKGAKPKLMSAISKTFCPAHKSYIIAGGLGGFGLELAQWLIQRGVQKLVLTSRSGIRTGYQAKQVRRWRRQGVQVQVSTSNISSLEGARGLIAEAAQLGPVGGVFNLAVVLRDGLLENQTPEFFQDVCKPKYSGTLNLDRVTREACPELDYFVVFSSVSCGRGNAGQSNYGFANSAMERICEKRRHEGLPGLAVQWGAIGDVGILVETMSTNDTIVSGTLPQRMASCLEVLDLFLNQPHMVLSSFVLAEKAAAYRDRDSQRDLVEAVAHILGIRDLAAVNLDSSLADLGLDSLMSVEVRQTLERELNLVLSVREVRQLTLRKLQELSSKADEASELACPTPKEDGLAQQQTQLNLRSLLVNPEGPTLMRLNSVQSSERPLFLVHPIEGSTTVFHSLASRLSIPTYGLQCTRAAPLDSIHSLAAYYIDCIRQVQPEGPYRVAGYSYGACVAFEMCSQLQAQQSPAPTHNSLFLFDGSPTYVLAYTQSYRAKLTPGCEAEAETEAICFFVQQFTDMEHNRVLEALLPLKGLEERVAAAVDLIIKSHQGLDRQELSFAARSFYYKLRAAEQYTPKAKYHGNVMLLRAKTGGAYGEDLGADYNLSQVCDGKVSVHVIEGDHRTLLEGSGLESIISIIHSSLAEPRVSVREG
Sequence of Peroxisome proliferator-activated receptor gamma (Homo sapiens) (P37231 whole entry, looked up, the tested form may be a part): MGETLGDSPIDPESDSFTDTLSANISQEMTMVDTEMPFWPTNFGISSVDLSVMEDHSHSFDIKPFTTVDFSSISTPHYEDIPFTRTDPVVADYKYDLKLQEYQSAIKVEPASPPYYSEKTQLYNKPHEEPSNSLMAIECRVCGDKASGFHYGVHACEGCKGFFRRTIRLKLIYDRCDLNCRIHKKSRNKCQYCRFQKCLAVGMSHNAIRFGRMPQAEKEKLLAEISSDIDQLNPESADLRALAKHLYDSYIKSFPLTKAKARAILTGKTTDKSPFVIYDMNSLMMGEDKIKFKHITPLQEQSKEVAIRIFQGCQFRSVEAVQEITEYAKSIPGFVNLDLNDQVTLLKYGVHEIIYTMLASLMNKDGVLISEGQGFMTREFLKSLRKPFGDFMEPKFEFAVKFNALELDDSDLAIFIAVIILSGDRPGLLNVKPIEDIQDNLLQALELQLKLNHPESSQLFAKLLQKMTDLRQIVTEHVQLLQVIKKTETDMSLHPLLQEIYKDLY
Sequence of Estrogen receptor (Homo sapiens) (P03372 whole entry, looked up): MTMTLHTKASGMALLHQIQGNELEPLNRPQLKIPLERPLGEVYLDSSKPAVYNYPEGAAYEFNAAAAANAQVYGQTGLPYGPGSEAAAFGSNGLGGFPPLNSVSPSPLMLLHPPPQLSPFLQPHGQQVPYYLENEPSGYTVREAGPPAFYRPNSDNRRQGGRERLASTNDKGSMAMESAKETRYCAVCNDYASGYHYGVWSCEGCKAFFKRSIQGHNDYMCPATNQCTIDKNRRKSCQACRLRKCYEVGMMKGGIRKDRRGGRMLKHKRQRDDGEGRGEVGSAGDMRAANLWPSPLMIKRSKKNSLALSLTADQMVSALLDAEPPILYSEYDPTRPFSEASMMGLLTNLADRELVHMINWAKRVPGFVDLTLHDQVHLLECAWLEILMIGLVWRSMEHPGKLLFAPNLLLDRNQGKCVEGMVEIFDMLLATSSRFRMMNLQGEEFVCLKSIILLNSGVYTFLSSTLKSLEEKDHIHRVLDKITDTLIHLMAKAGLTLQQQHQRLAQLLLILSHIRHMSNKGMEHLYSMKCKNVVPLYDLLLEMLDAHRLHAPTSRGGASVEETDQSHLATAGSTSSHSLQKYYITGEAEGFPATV

As a reminder, the AC50 is the concentration at which the activity in the assay is half-maximal. Consider `CCCN(CCOc1c(Cl)cc(Cl)cc1Cl)C(=O)n1ccnc1`, for which the AC50 was 11.7 µM (active) in assay [1]; 12.4 µM (active) in assay [2]; 0.374 µM (active) in assay [5]; 0.159 µM (active) in assay [6]; 0.0122 µM (active) in assay [8]; 0.355 µM (active) in assay [9]. In addition, the AC50 is 0.0358 µM (active) in assay [10]; 0.211 µM (active) in [11]; 77.4 µM (active) in assay [13]; 30.5 µM (active) in assay [15]; 89.8 µM (active) in assay [16]. Besides, the outcome in assay [3], in assay [4], in [7], in assay [12] and in assay [14] was inactive.

As to `O=C(O)CCCOc1ccc(Cl)cc1Cl`, the result in [3], in assay [4], in assay [12], in assay [13], in [14] and in assay [15] was inactive. Also, in assay [16], the molecule was called inactive.

Turning to `COP(=S)(OC)Oc1ccc(SC)c(C)c1`, the molecule was classed as inactive in [17], in assay [3], in assay [4], in assay [6], in [8] and in assay [9]. Besides, the molecule was classed as inactive in assay [10], in assay [18], in assay [19], in assay [11], in assay [12] and in assay [14]. Besides, the result in [15] and in assay [16] was inactive. The results for the AC50 in [5] and in assay [7] were 41.5 µM (active) and 21.5 µM (active), respectively.

As to `CC(C)(C)C(O)C(Oc1ccc(Cl)cc1)n1cncn1` (stereo not given), the result in assay [3], in assay [4], in [6], in [7], in assay [11] and in assay [12] was inactive. For the same molecule, the molecule was classed as inactive in [14], in assay [15] and in assay [16]. For the same molecule, the half-maximal activity concentration (AC50) is 18.3 µM (active) and 3.14 µM (active) and 3.31 µM (active) in assay [7]; 32.7 µM (active) and 50 µM (active) and 27.9 µM (active) in assay [13].

For `CCOCN(C(=O)CCl)c1c(C)cccc1CC`, the outcome in assay [17], in assay [3], in assay [4], in assay [12], in [14] and in assay [15] was inactive. The molecule was classed as inactive in assay [16]. Moreover, the half-maximal activity concentration (AC50) in assay [13] is 90.8 µM (active).

As to `Clc1ccccc1-c1nnc(-c2ccccc2Cl)nn1`, the molecule was called inactive in [17], in assay [3], in assay [4], in assay [6], in assay [7] and in [18]. For the same molecule, the molecule was classed as inactive in assay [19], in [11], in assay [12], in assay [15] and in assay [16]. The concentration at half-maximal activity (AC50) in [13] is 24.7 µM (active).
